# Screens from PubChem.
# hcDAF12 agonist: H. contortus DAF-12 activation, primary screen; HEK293 hcDAF-12 lit1-tk-luc reporter, luminescence; 0% DMSO, 100% Δ7-dafachronic acid; activation, % at 6.8 µM; 370,000 compounds, 1.4% hits; AID 652067;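 active = activation above the mean of all tested compounds plus 3 SD, cut at about 5.5% in these data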
# FXN GAA850 act: frataxin GAA850 promoter activation; HEK293 lucGAA850 FXN promoter luciferase reporter, 24 h; percent of 10 µM SAHA response; activation, % at 6 µM; 360,000 compounds, 0.56% hits; AID 540364;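 active = activation above the average of all compounds screened plus 3 SD, cutoff fixed separately per campaign, cut at about 7.5% in these data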
# hgDAF12 agonist: hgDAF-12 agonism, primary luciferase screen. HEK293 GAL4-hgDAF12 UAS-luciferase reporter, agonist luminescence; normalized to butyrate control. activation, % at 6.8 µM. 370,000 compounds, 1.8% hits;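 active = activation above a cutoff set at the mean of all screened compounds plus 3 SD, cut at about 10% in these data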
# ssDAF12 agonist: S. stercoralis DAF-12 activation, primary screen; HEK293 ssDAF-12/GRIP1 lit1-tk-luc reporter, luminescence; % of 3 µM dafachronic acid response; activation, % at 6.8 µM; 370,000 compounds, 1% hits;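 active = activation above the mean over all tested compounds plus 3 SD, cut at about 0.9% in these data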
# DAX1 inh-1: DAX1 (NR0B1) inhibition, primary screen. HEK293T StAR-luciferase reporter, SF-1/DAX-1 repression relief. inhibition, % at 6.8 µM. AID 652010. 370,000 compounds, 1.1% hits;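 active = inhibition above the mean over all tested compounds plus 3 SD, cut at about 3.6% in these data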;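 also: higher inhibition means more luminescence from relief of DAX-1 repression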
# DAX1 inh-2: NR0B1 (DAX1) inhibition; HEK293 Gal4-DAX1 luciferase reporter, luminescence; 340,000 compounds, 0.99% hits; inhibition, % at 6.75 µM; AID 504766; P51843;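 active = inhibition above the mean over all tested compounds plus 3 SD, cut at about 4.2% in these data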;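 also: inhibition shows as a rise in luminescence from relieved DAX1 repression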
# Target sequence (P51843 207-470 limits assumed): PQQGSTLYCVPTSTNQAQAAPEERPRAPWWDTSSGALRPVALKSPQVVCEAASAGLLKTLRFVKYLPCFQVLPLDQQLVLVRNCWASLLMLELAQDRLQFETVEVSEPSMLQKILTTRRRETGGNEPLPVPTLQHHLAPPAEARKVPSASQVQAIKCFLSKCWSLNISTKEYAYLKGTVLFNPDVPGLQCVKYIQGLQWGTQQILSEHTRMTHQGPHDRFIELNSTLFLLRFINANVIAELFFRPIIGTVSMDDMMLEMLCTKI
# Numbers stand for hits; 0 = inactive; - = no result shown. Rows were chosen to be rich in hits. Some 4.5% of all compounds tested hit in one or more screens of this group.
SMILES,hcDAF12 agonist,FXN GAA850 act,hgDAF12 agonist,ssDAF12 agonist,DAX1 inh-1,DAX1 inh-2
Cc1ccc(CNC(=O)Nc2ccccc2)c(C)c1,0,0,12.7,0,0,0
C#CCSc1nnc(-c2cccc3ccccc23)o1,0,0,0,1.7,0,0
CCOC(=O)N1CCN(C(=O)C[C@H]2C[C@@]3(C(=O)OC)C(=C[C@H](C(C)C)O[C@@H]3C3CC3)N(Cc3ccco3)C2=O)CC1,0,-,0,0,0,-
COCCCNC(=O)c1cc2c(-c3cccc(OC)c3)nn(C)c2s1,0,0,0,0,0,0
C=CCSc1nnc(-c2cccc3ccccc23)o1,0,0,0,0,0,0
C=CCN=C1NC(c2cccc(F)c2)C(C(=O)OC)=C(C)N1Cc1cccc(C(F)(F)F)c1 (stereo unspecified),0,-,0,0,0,-
O=C(NCc1ccccc1)C(c1ccc(-c2ccccc2)cc1)n1c(=O)c(-c2cc3ccccc3[nH]2)nc2ccccc21 (stereo unspecified),0,-,0,1.6,0,-
COC(=O)[C@]12C[C@H](CC(=O)N3CCC(c4ccccc4)CC3)C(=O)N(Cc3cccc4ccccc34)C1=C[C@H](C1CCCC1)O[C@@H]2C,0,-,0,0,0,-
COCCNC(=O)c1ccccc1NC(=O)c1ccccc1N(C)S(=O)(=O)c1ccc(C)cc1,0,0,0,0,0,0
CCCCN(CCCC)CCNC(=O)c1cn(CC)c2ccc(S(=O)(=O)N3CCCC3)cc2c1=O,0,0,0,0,4.5,0
Cc1cccc(NC(=O)Nc2ccncc2)c1,0,0,0,1.1,0,0
Cc1nc2ccc(Br)cc2c2c1CC(CO)O2 (stereo unspecified),0,0,0,0,0,5.4
Cc1cc(C)c(C(=O)CN2C(=O)NC3(CCCCC3)C2=O)cc1C,6.2,0,0,0,0,0
CCC(Cc1ccccc1)NC(=O)Cn1ncc2ccsc2c1=O (stereo unspecified),5.9,0,11,1.0,0,0
COCCn1c(SCc2ccc(Cl)cc2)nc2c1c(=O)[nH]c(=O)n2C,0,0,0,0,0,0
Clc1nc(Nc2ccccc2)nc(Nc2ccccc2)n1,0,0,0,0,0,0
Cc1cc(Oc2ccccc2)nc(N)n1,0,0,0,0,0,0
O=[N+]([O-])c1ccc(NCc2ccncc2)cc1,0,0,0,0,0,4.6
CCN(Cc1ccccc1)S(=O)(=O)c1ccc(C(=O)N(CCCN(C)C)c2nc3c(F)cccc3s2)cc1,5.7,0,0,0,0,0
O=C(CSc1nnc(C2COc3ccccc3O2)o1)Nc1nccs1 (stereo unspecified),-,0,-,-,-,4.4
Cc1nonc1CN(C)C(=O)c1ccc(OC2CCN(C(=O)c3cccnc3)CC2)cc1,0,0,0,0,0,0
CC(C)CC(=O)N1CCN(Cc2cccc(F)c2)CC1,0,0,0,0,0,0
O=S(=O)(NCC1NCCc2ccccc21)c1ccccc1 (stereo unspecified),0,0,0,0,0,8.3
C=CCSc1n[nH]c(-c2ccc(OC)cc2)n1,0,0,12,0,0,0
O=C(CSc1nnc(-c2ccccc2)n1Cc1ccccc1)N1CCOCC1,0,0,0,0,0,0
SMILES,hcDAF12 agonist,FXN GAA850 act,hgDAF12 agonist,ssDAF12 agonist,DAX1 inh-1,DAX1 inh-2
O=C1N=c2ccccc2=C1c1sc(=S)n(-c2ccc(O)cc2)c1O,0,0,0,0,0,0
COc1ccc2oc3ccccc3c(=O)c2c1,0,0,0,0,0,0
O=C(Nc1cccc([N+](=O)[O-])c1)C(=O)N1CCCCC1,0,0,13,0,0,0
O=C(Nc1ccc2ccccc2c1)c1cccc([N+](=O)[O-])c1,0,0,12,0,0,0
O=C(N/N=C/c1ccc[nH]1)c1ccc(O)cc1,0,0,0,0,0,0
CC1CCN(C(=O)Cn2nnc(-c3cccs3)n2)CC1,0,0,0,0,3.6,6.0
COC(=O)[C@H](C(C)C)N(CCc1cn(Cc2ccc(C)cc2)nn1)S(=O)(=O)c1ccc(F)cc1Br,0,-,0,0,0,-
COc1ccc(CN(CCN2CCOCC2)C(=O)c2ccccc2C)cc1OC,0,-,0,0,0,-
COc1ccc(CC(=O)NCC(=O)N/N=C/c2sccc2C)cc1,6.4,0,0,0,0,0
c1ccc(CCNc2nc3ccccc3n3nnnc23)cc1,0,0,0,0,0,0
CC(OC(=O)Cn1[nH]c(=O)c2ccccc2c1=O)C(=O)Nc1cccc(Cl)c1 (stereo unspecified),0,0,0,0,0,4.2
O=C(NCc1cccs1)c1nc(-c2cccs2)no1,0,0,0,0,0,4.3
Cn1c2[n+](c3ccc(Cl)cc3c1=O)Cc1ccccc1-2,0,0,0,0,0,5.7
Cn1c(-c2cccs2)nc2ccccc21,0,0,11,0,0,0
CN(C(=O)c1cccc(NC(=O)Cc2ccc(NC(=O)C3CCCN(C(=O)c4ccccc4)C3)cc2)c1)C1CCCC1 (stereo unspecified),0,0,0,0,0,0
COC(=O)C1=C(C)N(Cc2cccc(C(F)(F)F)c2)C(=NCc2ccc3c(c2)OCO3)NC1c1cccc(Cl)c1 (stereo unspecified),0,-,0,0,0,-
CSc1nc(Cl)c(Br)c(Nc2c[nH]c(=O)[nH]c2=O)n1,0,0,0,0,0,0
COCCOC(=O)C1=C(C)NC(=O)NC1c1cccc2ccccc12 (stereo unspecified),0,0,0,0,0,0
O=C1NC(=Nc2ccc3ccccc3c2)S/C1=C/c1ccco1,0,0,0,2.0,0,0
CCc1ccc2[nH]c(C(=O)Nc3ccc(C)c(F)c3)cc2c1,5.8,0,0,0,0,0
CCOc1ccc2nc(NC(=O)CS(=O)(=O)c3ccccc3)sc2c1,0,0,0,0,0,0
O=C(COC(=O)COc1ccc(Cl)cc1)NC1CCCCCC1,0,0,0,0,0,0
O=C(CSc1cccc2cccnc12)OCC(=O)c1ccc(Br)cc1,0,0,0,0,0,0
Cc1cnc(NC(=O)Cc2ccccc2F)s1,0,0,0,0,0,0
CCN(CC)C(=O)CC[C@@H]1CC[C@]2(CCCN(C(=O)C3CCCCC3)C2)O1,0,-,0,0,0,-
S=C(NCc1ccccn1)Nc1ccc(Br)cc1Cl,0,0,0,0,0,5.6
COc1ccc(CNC(=O)CN(c2cccc(OC)c2)S(C)(=O)=O)cc1,0,0,0,0,0,0
